From PubChem BioAssay AID431 (Sanford-Burnham Center for Chemical Genomics, 2006) come the findings set out here.

Screen size: about 63,000 compounds; about 1,100 (1.7%) were called active. This is one part of a sample in which actives are shown more often than they occur. Results with a measured potency or affinity are listed apart. Unmarked numbers belong to inactive results.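 The calls were made as follows: active = compounds whose percent cytotoxicity in the single-dose primary screen, scaled between solvent and toxic-drug controls, exceeds 50; inactive = the rest.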

The nature of the assay: viability loss of HPDE-C7K cells – cell-based, fluorescence, HTS, primary screen (AID 431).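 Also: 0% = DMSO solvent wells and 100% = doxorubicin-treated wells.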 Conditions: HPDE-C7K KRASV12 cells, Alamar Blue viability, 48 h; at 10 µM; active compounds read high. Background: The colour change of resazurin is a common sign of viable cells or microbes.
With `Cc1cc(-c2ccccc2)c(C#N)c(SCC(N)=O)n1`, the cytotoxicity was 0.4%.

As for `COc1cccc(S(=O)(=O)Nc2ccc(C(=O)NCc3ccco3)cc2)c1`, the cytotoxicity is -28.4%.

Consider `O=C(C1CC1)N1CCc2cc(Br)cc(S(=O)(=O)NCCCN3CCCC3)c21`, for which the cytotoxicity is 1.3%.

With `COc1ccc2c(c1)CC(C1(O)C(=O)Nc3ccccc31)C2=O` (stereo not given), the cytotoxicity is -10.5%.

With `Cc1nc2c3c(-c4ccccc4)c(-c4ccccc4)oc3ncn2n1`, the cytotoxicity was 1%.

Regarding `CCOC(=O)C1CCCN(c2nc3ccccc3nc2C(C#N)C(=O)OCC)C1` (stereo not given), the cytotoxicity was 12.9%.

Consider `CCOC(=O)N1CCN(Cc2nc(N)nc(Nc3ccc(Oc4ccccc4)cc3)n2)CC1`, for which the cytotoxicity was 28%.

Turning to `c1ccc(-c2nc(-n3ccnc3)nc(-n3ccnc3)n2)cc1`, the cytotoxicity is 19.8%.

In the case of `CC[C@]1(O)C[C@@H]2CN(CCc3c([nH]c4ccccc34)[C@@](C(=O)OC)(c3cc4c(cc3OC)N(C)[C@H]3[C@@](O)(C(=O)OC)[C@H](OC(C)=O)[C@]5(CC)C=CCN6CC[C@]43[C@@H]65)C2)C1`, the cytotoxicity was 74.9% (active).

Regarding `C=CCc1cccc(/C=N/c2ncn[nH]2)c1O`, the cytotoxicity was 18.3%.

As for `CCN(CC)CCN1C(=O)C(=O)/C(=C(/O)c2ccc(Cl)cc2)C1c1ccncc1` (stereo not given), the cytotoxicity is -16.4%.

Take `CCc1nc2sc3c(c2c(=O)n1N)CCC3`: the cytotoxicity was -6.1%.

Take `CC(=O)NCCCc1c[nH]c2ccc(Cl)cc12`: the cytotoxicity was 5.3%.

Turning to `Cc1ccc(CNc2oc(-c3cccs3)nc2C#N)cc1`, the cytotoxicity is 0.3%.

On to `Cc1oc(-c2cccc(Cl)c2)nc1CN1CCC(C(=O)NCC2CCCO2)CC1` (stereo not given), for which the cytotoxicity was 21.4%.

As to `Cc1cccn2c(=O)c3cc(C(=O)N4CCc5ccccc54)n(C)c3nc12`, the cytotoxicity was 1.3%.

In the case of `c1ccc(Sc2nc(N3CCCCC3)nc(N3CCCCC3)n2)nc1`, the cytotoxicity was -16.3%.

`CC1CCc2c(sc3ncnc(SCC(=O)N4CCN(C(=O)c5ccco5)CC4)c23)C1` (stereo not given): the cytotoxicity was 2.5%.

With `O=C(O)CCn1[nH]c(=O)ccc1=O`, the cytotoxicity is -18.2%.

`O=C(NCCCN1CCN(CCCNC(=O)c2ccccc2F)CC1)c1ccccc1F`: the cytotoxicity is -23.8%.

As to `CCOC(=O)Cc1csc(NC(=O)CSc2nnc(-c3ccc(C)cc3)o2)n1`, the cytotoxicity is -11.9%.

With `Clc1ccccc1Cn1nnc2c(Nc3ccccc3)ncnc21`, the cytotoxicity was -4.9%.

With `COc1cc(C2NC(=O)c3ccccc3O2)cc(OC)c1OC` (stereo not given), the cytotoxicity was -13.8%.

As for `CCCCCCOC(=O)C(C#N)c1nc2ccccc2nc1N1CCCCC1` (stereo not given), the cytotoxicity is -16.1%.

`Cc1cc(N2CCN(c3ccccc3)CC2)nc(-c2ccccc2)n1`: the cytotoxicity is -1.4%.

As for `COc1ccc(-c2cc(-c3ccccc3O)[nH]n2)cc1OC`, the cytotoxicity was 61.1% (active).

In the case of `O=S(=O)(Nc1nccs1)c1ccc2c(c1)OCCO2`, the cytotoxicity is 5.1%.

`COc1ccc(CNc2oc(-c3ccccc3)nc2C#N)cc1`: the cytotoxicity was 3.8%.

For the compound `CCOC(=O)c1c(C)n(C)c2cc(Br)c(C(=O)OC)cc12`, the cytotoxicity was 5.9%.

As to `CCOC(=O)Cn1c(C)c(C#N)c2ccccc21`, the cytotoxicity is 8.1%.

Consider `CCc1ncc(C(O)c2cccc(OC)c2OC)n1C` (stereo not given), for which the cytotoxicity was 6.9%.

Consider `COc1ccc(C(C(=O)OC(C)CN(C)C)c2ccccc2)cc1` (stereo not given), for which the cytotoxicity was -8.5%.

On to `COc1ccc(CCNc2nc(N3CCCCC3)nc(N3CCCCC3)n2)cc1OC`, for which the cytotoxicity is 45.3%.

Consider `C=CCn1c(SCCN2CCOCC2)nc2c1c(=O)[nH]c(=O)n2C`, for which the cytotoxicity is -10.8%.

As for `Cc1cc(C(=O)OCC(=O)c2c(N)n(C)c(=O)n(C)c2=O)c(C)n1-c1ccccc1`, the cytotoxicity is 1.3%.
